Measured values from the supplement of paper PMC10849652.
About 8,800 targets were measured; listed, in parts, are those with a hit and a random draw of the rest. About 0.5% of all pairs of compound and target were hits. Unmarked numbers belong to inactive results.

What was measured:
Assay in all cases: log2 fold change, soluble protein after heating vs DMSO (PISA); higher = thermal stabilisation; K562 lysate, 10 uM; active = over 0.2 and 3.5 SD of the protein, either way, in both replicates (recomputed)
vemurafenib = compound: CCCS(=O)(=O)Nc1ccc(F)c(C(=O)c2c[nH]c3ncc(-c4ccc(Cl)cc4)cc23)c1F [vemurafenib]
Outline: (§1)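 Pellets of K562 cells were dounce-homogenised in PBS pH 7.4 with 1 mM MgCl2, and the crude extract was held at 1 mg/mL protein for a 30 min treatment with 10 μM compound. Aliquots were heated for 3 min over 48°C-58°C and pooled before NP-40 was added to 0.5% at 4°C. The supernatant from 21,000xg for 90 min was quantified by TMTpro 16plex LC-MS/MS with channel sums equalised. Values are reported from duplicates as log-two fold change in thermal stability relative to solvent controls.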

[1] = compound: CCCS(=O)(=O)Nc1ccc(F)c(C(=O)c2c[nH]c3ncc(Cl)cc23)c1F
Outline: as §1

barasertib = compound: CCN(CCCOc1ccc2c(Nc3cc(CC(=O)Nc4cccc(F)c4)[nH]n3)ncnc2c1)CCOP(=O)(O)O [barasertib]
Outline: as §1

[2] = compound: CC[C@@H]1C(=O)N(C)c2cnc(Nc3ccc(C(=O)NC4CCN(C)CC4)cc3OC)nc2N1C1CCCC1
Outline: as §1

volasertib = compound: CC[C@@H]1C(=O)N(C)c2cnc(Nc3ccc(C(=O)N[C@H]4CC[C@H](N5CCN(CC6CC6)CC5)CC4)cc3OC)nc2N1C(C)C [volasertib]
Outline: as §1

[3] = compound: CCn1c(C(=O)N(C2CC2)C2CC2)cc2c3c(ncn3C)c(Nc3cc(C)n(C)n3)nc21
Outline: as §1

[4] = compound: CCn1cc(-c2ccnc3[nH]c(-c4cccc(CN(C)C)c4)cc23)c(-c2ccc(NC(=O)N(C)C)cc2)n1
Outline: as §1

[5] = compound: CN1CCC(CNc2ccc3ncc(-c4cccc(OC(F)(F)F)c4)n3n2)CC1
Outline: as §1

saracatinib = compound: CN1CCN(CCOc2cc(OC3CCOCC3)c3c(Nc4c(Cl)ccc5c4OCO5)ncnc3c2)CC1 [saracatinib]
Outline: as §1

sotrastaurin = compound: CN1CCN(c2nc(C3=C(c4c[nH]c5ccccc45)C(=O)NC3=O)c3ccccc3n2)CC1 [sotrastaurin]
Outline: as §1

Sequence of UniProt P34913 (P34913 whole entry, looked up): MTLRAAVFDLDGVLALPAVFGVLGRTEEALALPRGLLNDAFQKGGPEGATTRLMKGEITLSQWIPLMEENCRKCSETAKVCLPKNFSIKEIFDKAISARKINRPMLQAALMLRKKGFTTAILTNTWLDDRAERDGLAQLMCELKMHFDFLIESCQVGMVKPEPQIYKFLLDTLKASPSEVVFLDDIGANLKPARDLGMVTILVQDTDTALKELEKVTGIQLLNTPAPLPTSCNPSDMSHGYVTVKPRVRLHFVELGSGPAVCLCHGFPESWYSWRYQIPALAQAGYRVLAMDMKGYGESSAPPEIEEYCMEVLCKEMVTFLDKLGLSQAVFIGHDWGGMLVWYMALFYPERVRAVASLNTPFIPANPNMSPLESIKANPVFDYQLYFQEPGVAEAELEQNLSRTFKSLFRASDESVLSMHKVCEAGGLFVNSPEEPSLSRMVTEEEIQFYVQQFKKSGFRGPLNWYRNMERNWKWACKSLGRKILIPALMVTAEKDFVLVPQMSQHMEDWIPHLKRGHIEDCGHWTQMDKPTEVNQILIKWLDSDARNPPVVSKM
Sequence of UniProt Q9NSD9 (Q9NSD9 whole entry, looked up): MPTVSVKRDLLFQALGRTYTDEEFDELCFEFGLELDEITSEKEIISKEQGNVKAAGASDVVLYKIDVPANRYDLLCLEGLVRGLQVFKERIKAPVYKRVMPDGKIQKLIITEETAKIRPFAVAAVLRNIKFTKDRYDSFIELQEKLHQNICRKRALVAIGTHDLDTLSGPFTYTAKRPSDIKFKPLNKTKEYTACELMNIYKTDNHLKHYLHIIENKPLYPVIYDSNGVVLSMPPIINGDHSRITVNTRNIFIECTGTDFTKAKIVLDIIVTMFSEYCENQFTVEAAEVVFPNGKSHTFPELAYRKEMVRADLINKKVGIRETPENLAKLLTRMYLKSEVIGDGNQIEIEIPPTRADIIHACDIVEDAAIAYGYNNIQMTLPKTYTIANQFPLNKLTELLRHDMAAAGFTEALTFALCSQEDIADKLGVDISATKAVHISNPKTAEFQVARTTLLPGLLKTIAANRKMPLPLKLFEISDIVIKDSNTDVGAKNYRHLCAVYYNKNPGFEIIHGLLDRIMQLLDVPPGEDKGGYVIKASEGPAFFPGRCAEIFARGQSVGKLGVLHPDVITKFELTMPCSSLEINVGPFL
Sequence of UniProt P06241 (P06241 whole entry, looked up): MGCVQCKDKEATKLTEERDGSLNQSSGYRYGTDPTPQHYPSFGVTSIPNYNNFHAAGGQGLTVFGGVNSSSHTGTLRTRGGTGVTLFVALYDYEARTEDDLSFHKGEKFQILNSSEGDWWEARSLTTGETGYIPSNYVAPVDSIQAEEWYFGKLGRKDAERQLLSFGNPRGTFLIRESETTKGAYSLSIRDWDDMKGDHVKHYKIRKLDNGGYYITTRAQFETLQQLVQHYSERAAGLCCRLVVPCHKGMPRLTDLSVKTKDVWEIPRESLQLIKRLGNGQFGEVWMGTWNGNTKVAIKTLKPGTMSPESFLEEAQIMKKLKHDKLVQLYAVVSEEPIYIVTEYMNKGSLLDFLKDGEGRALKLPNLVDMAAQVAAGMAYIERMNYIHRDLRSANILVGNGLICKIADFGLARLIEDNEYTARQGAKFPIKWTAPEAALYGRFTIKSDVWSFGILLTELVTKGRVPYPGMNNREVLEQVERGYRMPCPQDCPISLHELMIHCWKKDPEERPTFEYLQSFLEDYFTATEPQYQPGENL
Sequence of UniProt P0C2W1 (P0C2W1 whole entry, looked up): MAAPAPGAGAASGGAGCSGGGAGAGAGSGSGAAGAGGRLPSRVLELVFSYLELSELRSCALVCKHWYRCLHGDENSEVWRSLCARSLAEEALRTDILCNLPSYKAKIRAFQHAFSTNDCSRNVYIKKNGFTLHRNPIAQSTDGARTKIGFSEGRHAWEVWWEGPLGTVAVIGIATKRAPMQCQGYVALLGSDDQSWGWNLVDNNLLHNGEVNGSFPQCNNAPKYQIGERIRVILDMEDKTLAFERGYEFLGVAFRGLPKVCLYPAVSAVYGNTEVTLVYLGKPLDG
Sequence of UniProt Q6P4F2 (Q6P4F2 whole entry, looked up): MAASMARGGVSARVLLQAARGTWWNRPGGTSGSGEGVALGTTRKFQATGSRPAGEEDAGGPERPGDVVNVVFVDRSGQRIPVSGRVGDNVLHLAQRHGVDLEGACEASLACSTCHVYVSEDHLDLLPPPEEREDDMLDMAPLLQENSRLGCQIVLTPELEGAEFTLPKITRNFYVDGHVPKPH
Sequence of UniProt Q9NRY5 (Q9NRY5 whole entry, looked up): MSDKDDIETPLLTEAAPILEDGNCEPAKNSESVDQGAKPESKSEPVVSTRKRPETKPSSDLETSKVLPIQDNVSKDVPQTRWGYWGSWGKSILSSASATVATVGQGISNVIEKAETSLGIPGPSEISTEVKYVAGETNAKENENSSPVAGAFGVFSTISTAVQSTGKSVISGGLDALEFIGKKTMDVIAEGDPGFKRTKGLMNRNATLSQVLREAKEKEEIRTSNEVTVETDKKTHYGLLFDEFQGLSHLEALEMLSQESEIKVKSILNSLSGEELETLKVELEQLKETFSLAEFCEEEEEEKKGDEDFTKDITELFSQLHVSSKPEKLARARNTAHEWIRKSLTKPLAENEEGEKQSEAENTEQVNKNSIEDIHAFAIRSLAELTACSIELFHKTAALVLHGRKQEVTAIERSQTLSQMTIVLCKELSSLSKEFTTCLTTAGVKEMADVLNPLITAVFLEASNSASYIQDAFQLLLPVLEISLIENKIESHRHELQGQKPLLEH
Sequence of UniProt P0DPD7 (P0DPD7 whole entry, looked up): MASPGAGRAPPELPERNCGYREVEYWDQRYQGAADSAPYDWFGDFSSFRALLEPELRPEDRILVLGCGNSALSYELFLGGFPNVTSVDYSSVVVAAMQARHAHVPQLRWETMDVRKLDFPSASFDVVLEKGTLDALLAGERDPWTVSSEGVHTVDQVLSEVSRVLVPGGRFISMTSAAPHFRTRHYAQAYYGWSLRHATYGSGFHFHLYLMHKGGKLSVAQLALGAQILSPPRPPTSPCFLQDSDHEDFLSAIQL
Sequence of UniProt O94905 (O94905 whole entry, looked up): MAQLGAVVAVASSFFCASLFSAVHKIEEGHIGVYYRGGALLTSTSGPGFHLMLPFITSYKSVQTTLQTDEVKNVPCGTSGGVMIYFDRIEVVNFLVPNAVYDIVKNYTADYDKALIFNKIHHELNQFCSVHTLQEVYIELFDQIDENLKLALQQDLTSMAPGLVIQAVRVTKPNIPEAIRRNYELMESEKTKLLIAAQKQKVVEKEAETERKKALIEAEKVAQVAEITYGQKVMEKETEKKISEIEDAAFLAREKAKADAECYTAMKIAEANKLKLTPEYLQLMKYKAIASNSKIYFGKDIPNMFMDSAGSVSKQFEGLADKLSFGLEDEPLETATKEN
Sequence of UniProt P57678 (P57678 whole entry, looked up): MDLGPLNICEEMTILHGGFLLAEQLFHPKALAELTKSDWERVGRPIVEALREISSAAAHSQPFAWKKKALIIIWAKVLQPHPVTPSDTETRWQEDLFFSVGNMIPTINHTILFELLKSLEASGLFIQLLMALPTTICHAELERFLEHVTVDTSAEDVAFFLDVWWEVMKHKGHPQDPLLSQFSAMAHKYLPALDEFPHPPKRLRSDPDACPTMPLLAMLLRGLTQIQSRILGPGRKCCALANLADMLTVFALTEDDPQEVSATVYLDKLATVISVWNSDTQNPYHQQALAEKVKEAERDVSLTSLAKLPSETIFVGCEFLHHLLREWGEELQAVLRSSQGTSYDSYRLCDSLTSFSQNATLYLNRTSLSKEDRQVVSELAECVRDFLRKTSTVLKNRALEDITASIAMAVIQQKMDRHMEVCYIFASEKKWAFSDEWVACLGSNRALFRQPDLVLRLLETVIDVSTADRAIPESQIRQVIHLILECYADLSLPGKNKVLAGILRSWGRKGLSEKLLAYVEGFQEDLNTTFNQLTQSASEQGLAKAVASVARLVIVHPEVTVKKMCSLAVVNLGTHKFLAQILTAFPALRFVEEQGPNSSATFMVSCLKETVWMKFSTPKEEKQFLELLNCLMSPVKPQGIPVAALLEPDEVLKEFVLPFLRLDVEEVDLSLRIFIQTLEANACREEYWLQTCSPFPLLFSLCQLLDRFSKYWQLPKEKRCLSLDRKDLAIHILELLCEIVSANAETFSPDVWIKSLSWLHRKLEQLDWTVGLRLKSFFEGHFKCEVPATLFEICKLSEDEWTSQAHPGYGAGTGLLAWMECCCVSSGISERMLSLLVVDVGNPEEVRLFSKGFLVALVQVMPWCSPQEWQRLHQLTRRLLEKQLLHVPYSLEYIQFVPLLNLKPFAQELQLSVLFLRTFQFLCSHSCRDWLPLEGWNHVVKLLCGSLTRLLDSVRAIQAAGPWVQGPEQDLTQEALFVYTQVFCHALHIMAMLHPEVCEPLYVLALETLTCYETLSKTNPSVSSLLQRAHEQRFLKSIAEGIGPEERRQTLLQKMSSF
Sequence of UniProt Q5VTE0 (Q5VTE0 whole entry, looked up): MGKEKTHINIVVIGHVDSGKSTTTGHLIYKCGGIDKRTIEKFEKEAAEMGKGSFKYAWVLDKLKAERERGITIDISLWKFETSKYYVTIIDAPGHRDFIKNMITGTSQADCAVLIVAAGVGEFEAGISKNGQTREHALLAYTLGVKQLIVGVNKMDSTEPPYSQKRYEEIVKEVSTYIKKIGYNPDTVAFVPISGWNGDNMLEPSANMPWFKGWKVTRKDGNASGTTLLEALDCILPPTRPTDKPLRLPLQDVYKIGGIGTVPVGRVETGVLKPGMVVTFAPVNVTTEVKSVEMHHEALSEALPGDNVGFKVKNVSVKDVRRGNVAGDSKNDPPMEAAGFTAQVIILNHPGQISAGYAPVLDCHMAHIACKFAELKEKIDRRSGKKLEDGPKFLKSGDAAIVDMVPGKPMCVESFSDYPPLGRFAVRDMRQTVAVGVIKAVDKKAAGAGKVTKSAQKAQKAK

Target | log2 fold change (vemurafenib) | log2 fold change [1] | log2 fold change (barasertib) | log2 fold change [2] | log2 fold change (volasertib) | log2 fold change [3] | log2 fold change [4] | log2 fold change [5] | log2 fold change (saracatinib) | log2 fold change (sotrastaurin)
FARSB (UniProt Q9NSD9) | -0.009 | 0.006 | 0.018 | 0.003 | -0.024 | 0.016 | 0 | -0.018 | 0.022 | 0.095
GGA2 (UniProt Q9UJY4) | -0.003 | 0.011 | 0.073 | -0.005 | -0.048 | 0.032 | -0.02 | -0.088 | 0.025 | 0.041
EEF1AKMT4 (UniProt P0DPD7) | 0.135 | 0.008 | 0.126 | -0.025 | -0.072 | -0.035 | -0.129 | 0.052 | -0.033 | -0.004
EHD2 (UniProt Q9NZN4) | 0.046 | 0 | 0.022 | 0.007 | -0.111 | 0.005 | 0.016 | -0.066 | 0.075 | 0.017
EPB41, A0A2R8Y783 | 0.129 | 0.063 | 0.112 | -0.141 | 0.057 | – | -0.136 | -0.048 | 0.075 | –
ESPL1 (UniProt Q14674) | 0.049 | 0.204 | 0.054 | 0.039 | 0.09 | -0.002 | -0.047 | -0.012 | -0.065 | -0.023
EEF1A1P5 (UniProt Q5VTE0) | 0.022 | 0.002 | -0.017 | 0.004 | -0.022 | -0.031 | -0.105 | 0.073 | -0.021 | 0.025
FXR2 (UniProt P51116) | 0 | 0.041 | -0.003 | -0.021 | -0.028 | 0.028 | 0.007 | -0.076 | 0.034 | -0.009
FYN (UniProt P06241) | -0.036 | -0.01 | 0.065 | -0.351 | 0.046 | 0.033 | 0.048 | 0.22 | – | 0.023
DTYMK (UniProt P23919) | -0.008 | 0.042 | 0.022 | -0.062 | 0.006 | 0.059 | 0.011 | -0.032 | 0.011 | -0.033
FDX2 (UniProt Q6P4F2) | 0.022 | -0.011 | 0.166 | 0.069 | 0.038 | -0.047 | -0.264 | -0.003 | -0.122 | -0.027
EDARADD (UniProt Q8WWZ3) | -0.066 | 0.02 | 0.255 (active) | -0.023 | -0.006 | -0.011 | -0.14 | 0.057 | 0.04 | -0.074
FAT2 (UniProt Q9NYQ8) | 0.213 | 0.19 | -0.001 | 0.016 | -0.097 | 0.089 | -0.487 | 0.248 | – | 0.125
EEF1A1, A0A087WVQ9 | 0.011 | 0.047 | -0.069 | 0.027 | -0.003 | -0.026 | -0.016 | -0.12 | 0.077 | 0.013
EIF2B4 (UniProt Q9UI10) | -0.064 | 0.026 | 0.006 | 0.04 | -0.032 | 0.048 | – | – | 0.042 | 0.047
EPB41, A0A2R8Y6D0 | -0.019 | -0.004 | 0.043 | -0.108 | 0.006 | -0.24 | -0.047 | 0.594 (active) | -0.082 | 0.044
DYNC1I2 isoform 5 (UniProt Q13409) | -0.015 | 0.013 | -0.03 | -0.012 | -0.013 | -0.016 | -0.017 | 0.017 | 0.003 | -0.034
EPHX2 (UniProt P34913) | -0.026 | -0.01 | -0.026 | 0.016 | 0.041 | -0.004 | -0.044 | 0.119 | -0.018 | 0.06
GAA (UniProt P10253) | 0.068 | -0.101 | -0.063 | -0.006 | 0.015 | -0.021 | 0.122 | 0.027 | – | -0.039
FARSA (UniProt Q9Y285) | -0.002 | -0.01 | -0.012 | 0.091 | -0.035 | -0.068 | -0.018 | 0.054 | 0.03 | 0.583 (active)
FTSJ3 (UniProt Q8IY81) | -0.004 | -0.011 | 0.006 | 0.011 | -0.033 | 0.024 | 0 | -0.005 | 0.015 | -0.003
FBXO45 (UniProt P0C2W1) | -0.064 | 0.088 | 0.031 | -0.077 | -0.04 | 0.062 | -0.002 | 0.037 | – | 0.028
GEMIN4 (UniProt P57678) | 0.036 | 0.025 | 0.041 | -0.037 | -0.053 | 0.023 | -0.168 | -0.091 | 0.091 | 0.041
FAM114A2 (UniProt Q9NRY5) | 0.054 | 0.049 | 0.086 | 0.131 | -0.013 | 0.014 | 0.049 | -0.039 | 0.03 | 0.033
ERLIN2 (UniProt O94905) | -0.003 | 0.012 | 0.021 | 0.05 | -0.029 | 0.012 | 0.384 (active) | -0.135 | 0.008 | -0.008
